Most compounds without a hit are left out; they make up all but 22% or so of the library.
CYP2C19 inh = inhibitors of human CYP2C19 | CYP2C19 Supersomes, luciferin-H EGE luminescence, 30 min | inhibition, % at 5 µM | 96,000 tested, 21% active;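 active = CYP2C19 inhibition above a set limit at 5 µM in the primary screen, cut at about 50% in these data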;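 also: plate controls were negative control wells for no effect and 2.5 mM tranylcypromine positive control for full effect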
Target sequence (P33261 whole entry, looked up): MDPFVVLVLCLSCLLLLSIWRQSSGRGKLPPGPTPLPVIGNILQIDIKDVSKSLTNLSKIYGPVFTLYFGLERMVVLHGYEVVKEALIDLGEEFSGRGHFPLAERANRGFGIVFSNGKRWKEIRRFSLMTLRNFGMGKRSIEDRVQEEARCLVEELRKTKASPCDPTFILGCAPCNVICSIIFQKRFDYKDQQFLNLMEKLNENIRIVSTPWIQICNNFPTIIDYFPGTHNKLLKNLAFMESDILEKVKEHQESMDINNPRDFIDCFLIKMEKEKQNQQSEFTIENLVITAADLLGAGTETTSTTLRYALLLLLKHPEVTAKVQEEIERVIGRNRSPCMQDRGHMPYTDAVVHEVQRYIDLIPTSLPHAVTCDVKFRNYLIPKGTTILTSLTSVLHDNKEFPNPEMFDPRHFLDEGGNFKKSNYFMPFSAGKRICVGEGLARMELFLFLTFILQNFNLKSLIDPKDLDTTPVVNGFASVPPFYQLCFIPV
CYP2C9 inhib = blocks human cytochrome P450 2C9. CYP2C9 Supersomes, luciferin-H conversion, luminescence. inhibition, % at 5 µM. 96,000 tested, 20% active. AID 777;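 active = blocking of liver enzyme CYP2C9 beyond about 50% at 5 µM, limit read from the data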
E-sel TNF inh = blocks E-selectin expression induced by TNF alpha; HUVEC TNFa-induced E-selectin immunofluorescence, high content; inhibition, % at 2 µM; 120,000 tested, 0.71% active;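 active = inhibition above the batch mean plus 3 SD, and confirmed as a hit on visual image review, cut at about 43% in these data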;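 also: 0% = TNF-stimulated DMSO wells and 100% = unstimulated control wells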
F-actin modifier = cytoskeleton assembly modification; HUVEC TNFa F-actin phalloidin imaging, high content; inhibition, % at 2 µM; 91,000 tested, 0.18% active; AID 836;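 active = inhibition above the batch mean plus 3 SD and confirmed as a hit by visual image inspection, cut at about 30% in these data, passing the limit was not always enough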
CYP2C19 activ = increases human CYP2C19 enzyme activity; P33261; recombinant CYP2C19, luciferin-H EGE luminescence; hits give high values; 0 = fully inhibited enzyme, 1 = untreated enzyme; activation factor at 5 µM; 96,000 tested, under 10 active; AID 1025;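 active = activation factor of at least 2 at 5 µM in the primary screen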;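 also: 0 = wells with 2.5 mM tranylcypromine and 1 = vehicle-only wells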
CYP2C9 act = CYP2C9 (human) activation | P11712 | recombinant CYP2C9, luciferin-H conversion, luminescence; hits give high values; factor 1 = untreated enzyme, 0 = blocked | activation factor at 5 µM | 96,000 tested, 1.4% active | AID 1024;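 active = activation factor of 2 or more for CYP2C9 at a 5 µM dose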;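 also: 0 = sulfaphenazole-blocked wells and 1 = vehicle-only wells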
* marks the source's active call; other numbers are inactive results; . = no result given.

SMILES	CYP2C19 inh	CYP2C9 inhib	E-sel TNF inh	F-actin modifier	CYP2C19 activ	CYP2C9 act
CCC(=O)Nc1ccc(NC(=O)c2ccco2)c(OC)c1	-5.6	26.2	10.6	-15.5	1.1	0.7
O=C(NCCc1c[nH]c2ccccc12)c1ccc(-n2cnnn2)cc1	52.6*	-211.4	13.8	-8.6	0.5	3.1*
COC(=O)c1ccc(NC(=O)CSC2=Nc3ccccc3C3CC=NN23)cc1 (stereo not drawn)	67.7*	69.3*	-23.6	-18.2	0.3	0.3
O=C(CN1CCN(Cc2ccccc2)CC1)Nc1ccc(-n2cnnn2)cc1	.	.	18.9	.	.	.
COc1ccc(S(=O)(=O)Nc2ccccc2C(=O)NC(C)C)cc1OC	80.9*	-54.1	-1.5	.	0.2	1.5
CCC(C)NC(=O)Cn1c(-c2ccccc2)cc(C(C)=O)c1C (stereo not drawn)	.	.	-1.1	.	.	.
COc1ccc2nc(NC(=O)c3cccc(S(=O)(=O)N4CCOCC4)c3)sc2c1	30.5	34.3	-13.6	.	0.7	0.7
CCN(CC)CCNS(=O)(=O)c1ccc(OC)c(Br)c1	31.5	-52.5	-16.3	1.2	0.7	1.5
O=C(Nc1ccc2c(c1)OCCO2)c1ccc(S(=O)(=O)N2CCCCC2)cc1	29.0	69.8*	.	0.5	0.7	0.3
COCCNC(=O)c1ccccc1NC(=O)c1ccccc1N(C)S(=O)(=O)c1ccccc1	99.7*	93.3*	-72.6	-4.3	0	0.1
O=C(CCc1nc2ccccc2c(=O)[nH]1)OCc1cccc(C(F)(F)F)c1	.	.	-3.9	.	.	.
CCOc1ccc(S(=O)(=O)Nc2cc(OC)c(OC)cc2C(=O)O)cc1	32.3	72.6*	-11.1	-0.4	0.7	0.3
CCOCCCNC(=S)Nc1ccc2nc(N3CCCC3)cc(C)c2c1	.	.	17.0	.	.	.
COc1cccc(-c2csc(N3CCN(C(=O)NC45CC6CC(CC(C6)C4)C5)CC3)n2)c1	.	.	6.0	9.6	.	.
Cc1ccccc1NC(=O)Cc1nc(CSc2nnc(C3CCCCC3)n2N)cs1	54.6*	84.3*	9.7	.	0.5	0.2
N#Cc1nc(COc2ccc(Cl)cc2Cl)oc1N1CCN(c2ccccc2)CC1	58.5*	42.4	.	15.9	0.4	0.6
CCCCCn1c(CN2CCN(c3cccc(Cl)c3)CC2)nc2c1c(=O)n(C)c(=O)n2C	21.6	54.6*	-12.2	7.0	0.8	0.5
CCOC(=O)C1=C(c2ccccc2)Nc2c(c(=O)n(C)c(=O)n2C)C1c1ccc(O)c(OC)c1 (stereo not drawn)	-0.9	52.5*	10.3	-10.2	1	0.5
C/C=C/Cn1c(SCc2ccccc2)nc2c1c(=O)[nH]c(=O)n2C	30.1	31.5	.	5.2	0.7	0.7
O=C1C=C(NCCOC23CC4CC(CC(C4)C2)C3)C2(CCCCC2)O1	.	.	-5.9	.	.	.
CCOC(=O)C(C)Sc1nnc(Cc2cc(=O)[nH]c(=O)[nH]2)n1-c1ccc(Cl)cc1 (stereo not drawn)	.	.	.	5.8	.	.
Cc1c(OCc2ccccc2)c(=O)ccn1Cc1ccc(Cl)cc1	30.9	57.3*	-11.6	9.5	0.7	0.4
COc1ccc(OCCSc2nnc(-c3ccoc3C)n2C)cc1	74.2*	72.4*	.	-19.3	0.3	0.3
Cc1noc(/C=C/c2ccco2)c1S(=O)(=O)N1CCC(C(=O)N(C)Cc2ccccc2)CC1	35.8	76.2*	.	-7.5	0.6	0.2
NNC(=O)c1cccc(COc2ccc(Br)cc2)c1	.	.	3.6	.	.	.
SMILES	CYP2C19 inh	CYP2C9 inhib	E-sel TNF inh	F-actin modifier	CYP2C19 activ	CYP2C9 act
O=C(Nc1ccccc1-c1ccccc1)C12CC3CC(CC(C3)C1)C2	18.8	2.6	.	3.9	0.8	1
CCOc1ccc2[nH]c(=O)c(CN(CCO)C(=O)c3ccc(OC)c(OC)c3)cc2c1	5.1	12.6	3.9	.	0.9	0.9
CC1Cc2nc(SCC(=O)NCc3ccccc3)n(Cc3ccccc3)c(=O)c2S1 (stereo not drawn)	1.5	47.2	.	1.7	1	0.5
Cc1cc(C(=O)CSc2n[nH]c(N)n2)c(C)n1-c1cc(F)ccc1F	76.5*	54.1*	19.9	-12.7	0.2	0.5
COc1ccc(/C=N\NC(=O)c2ccc(=O)[nH]n2)cc1O	.	.	-2.5	.	.	.
CN(C)CCN1C(=O)C(=O)/C(=C(/O)c2ccc(F)cc2)C1c1ccccc1F (stereo not drawn)	-4.7	0.6	-46.9	.	1	1
O=C(COc1ccc(Cl)cc1Br)N1CCN(c2ccccc2)CC1	44.6	-11.7	13.1	30.6	0.6	1.1
CCCCCCn1c(=O)c(-c2ccccc2)c(O)c2ccccc21	35.2	75.9*	18.1	.	0.6	0.2
CC(=O)c1ccc(Oc2ncnc3sccc23)cc1	.	.	-3.1	.	.	.
CCOC(=O)c1c(C)[nH]c(C(=O)N/N=C\c2ccccc2Cl)c1C	.	.	20.8	.	.	.
Cc1occc1-c1nnc(SCC(=O)c2c[nH]c3ccccc23)n1C	98.4*	53.5*	.	3.7	0	0.5
Cc1cccc(OCCCC(=O)Nc2ccc3c(c2)OCO3)c1	68.6*	53.9*	11.2	-1.9	0.3	0.5
COc1ccccc1N(CC(=O)NC1CCCCC1)C(=O)c1csnn1	.	.	-31.9	10.1	.	.
COc1ccc(NC(=O)CN(c2ccc(C)cc2)S(C)(=O)=O)c(OC)c1	77.6*	97.5*	-10.4	10.6	0.2	0
O=c1cc(N2CCCCC2)c(-c2ccccc2)nn1Cc1ccc(Cl)cc1Cl	32.0	30.9	15.8	-1.9	0.7	0.7
COCc1nnc(NC(=O)c2ccc(NC(C)=O)cc2)s1	.	.	-3.2	6.5	.	.
COc1ccc2c(C)cc(=O)oc2c1C	30.1	-125.9	.	11.8	0.7	2.3*
COC(=O)CSc1nc2ccccc2o1	2.8	11.2	-29.7	.	1	0.9
COC(=O)c1ccccc1NC(=O)C1CCCN(S(=O)(=O)c2ccc(OC)cc2)C1 (stereo not drawn)	53.6*	72.7*	-38.0	-7.3	0.5	0.3
C/C=C/c1ccc(OCCCN2C(=O)NC(C)(C)C2=O)c(OC)c1	29.4	19.5	-83.0	.	0.7	0.8
CC1CC(C)CN(C(=O)C2CCCN(S(=O)(=O)c3cccc4nonc34)C2)C1 (stereo not drawn)	45.9	75.5*	-7.8	-7.2	0.5	0.2
COc1cccc(C(=O)Oc2cc(N)n(S(=O)(=O)c3ccc(C)cc3)n2)c1OC	9.0	75.6*	-28.8	4.7	0.9	0.2
Fc1ccc(N2CCN(C(c3cccs3)c3nnnn3C3CCCC3)CC2)cc1 (stereo not drawn)	95.9*	98.1*	.	-12.8	0	0
CC1=C(C(=O)OC(C)C)C(c2ccc(Br)s2)NC(=O)N1C (stereo not drawn)	99.3*	87.7*	27.4	-10.1	0	0.1
Nc1nc(CN2CCN(c3ccc(F)cc3)CC2)nc(N2CCCc3ccccc32)n1	59.9*	53.2*	-2.3	-29.4	0.4	0.5
CC(C)CC(c1nnnn1CCc1ccccc1)N1CCN(C(=O)c2ccco2)CC1 (stereo not drawn)	80.1*	98.5*	.	23.4	0.2	0
COC(=O)CCN(C(=O)c1cc(OC)c(OC)c(OC)c1)c1ccccn1	48.0	20.3	.	-9.1	0.5	0.8
COc1ccc(C)cc1NC(=O)CN1CCN(C/C=C/c2ccccc2)CC1	87.5*	66.6*	-7.6	0.0	0.1	0.3

From PubChem BioAssay
